Several values for one entry are separate records, joined by “and”; a condition that tells them apart may be missing. Equal values may be shown once. Where a structure was tested more than once in an assay, its records may differ in their call. Activity calls are given as the source filed them. Rule for the calls: active = hit-call score of the fitted dose curve at least 0.9, where 1 is the maximum; inactive = score below 0.9.

This assay is described as follows: ATG_PPRE_CIS: Attagene CIS-FACTORIAL HepG2 Assay for human Peroxisome Proliferator-activated Response Element (PPRE) (AID 2282958). The conditions noted are these: HepG2 PPRE cis-element reporter, Attagene transcription factor profiling; actives raise or lower the signal. As to the method:
ATG_CIS is a cell-based, multiplexed-readout assay that uses HepG2, a human liver cell line, with measurements taken at 24 hours after chemical dosing in a 24-well plate.ATG_PPRE_CIS is one of 52 assay component(s) measured or calculated from the ATG_CIS assay. It is designed to make measurements of mRNA induction, a form of inducible reporter, as detected with fluorescence intensity signals by Reverse transcription polymerase chain reaction (RT-PCR) and Capillary electrophoresis technology.Data from the assay component ATG_PPRE_CIS was analyzed into 1 assay endpoint. This assay endpoint, ATG_PPRE_CIS, was analyzed with bidirectional fitting relative to DMSO as the negative control and baseline of activity. Using a type of inducible reporter, measures of mRNA for gain or loss-of-signal activity can be used to understand the reporter gene at the transcription factor-level as they relate to the gene PPARA and PPARD and PPARG. Furthermore, this assay endpoint can be referred to as a primary readout, because this assay has produced multiple assay endpoints where this one serves a reporter gene function. To generalize the intended target to other relatable targets, this assay endpoint is annotated to the nuclear receptor intended target family, where the subfamily is non-steroidal.
Human liver HepG2 cells are transiently transfected with multiple reporter transcription units (MRTUs) in 6-well plates using FuGene 6 reagent (Roche; 3 ml FuGene/1 mg DNA). The MRTU constructs are regulated by a cis-regulating element (promoter). […] A major difference between the CIS and TRANS system is that in CIS activities of endogenous TFs are measured, whereas the TRANS assay evaluates changes in activities of exogenous, chimeric NR-Gal4 proteins. […] At the end of 24 hour incubation, total RNA was isolated using TriZol reagent (Invitrogen). The isolated RNA is then reverse-transcribed using oligo(dT) primer and Mo-MLV reverse transcriptase (Invitrogen) with DNAse I (Ambion) treatment for 30 min. The one-tenth of the produced cDNA was amplified by PCR using Taq DNA polymerase (Invitrogen) and two reporter sequence-specific primers. The PCR products were fluorescently labeled by primer extension with 6-arboxyfluorescein (6-FAM) 5'-labeled reporter sequence-specific primer (2 min at 95 C, 20 s at 68 C and 10 min at 72 C) and these products were digested with 5U of HpaI (New England Biolabs) for 2h at 37 C. The fragments were purified using Qiaquick PCR columns (Qiagen), analyzed on an ABI 3130xL genetic analyzer (Applied Biosystems) with peak positions identified by using a set of X-rhodamine (ROX)-labeled MapMarker1000 molecular weight standards (BioVentures). The raw capillary electrophoresis data was processed using Attagraph software (Attagene).
For the compound `O=C1NS(=O)(=O)c2ccccc21`, the outcome was inactive.

Turning to `CCOCCOCC`, the outcome was inactive.

Consider `Clc1ccc(Nc2nnc(Cc3ccncc3)c3ccccc23)cc1`, for which the result was inactive.

Consider `CCCCCCCCC(C)=O`, for which the call was inactive.

With `CN(CCO)S(=O)(=O)C(F)(F)C(F)(F)C(F)(F)C(F)(F)C(F)(F)C(F)(F)C(F)(F)C(F)(F)F`, the outcome was inactive.

`O=C(F)C(F)(F)C(F)(F)C(F)(F)C(F)F`: the call was inactive.

On to `CNNCc1ccc(C(=O)NC(C)C)cc1`, for which the outcome was inactive.

With `CC(=O)Nc1ccc(O)cc1`, the outcome was inactive.

For the compound `C[C@]12CC[C@@H]3c4ccc(O)cc4CC[C@H]3[C@@H]1C[C@@H](O)[C@@H]2O`, the compound was classed as inactive.

As to `O=CC(F)(F)C(F)(F)C(F)(F)F`, the result was inactive.

On to `CCCCC(CC)C(=O)OCCOCCOCCOCCOC(=O)C(CC)CCCC` (stereo not given), for which the compound was called inactive.

With `CC(C)(C)c1ccc(CCC=O)cc1`, the call was inactive.

`OCC(F)(F)C(F)(F)C(F)(F)C(F)(F)C(F)(F)C(F)(F)C(F)(F)C(F)(F)C(F)(F)C(F)(F)C(F)(F)F`: the result was inactive.

Regarding `Cc1cc(C(=C2C=CC(=Nc3ccc(S(=O)(=O)O)cc3)C=C2)c2ccc(Nc3ccc(S(=O)(=O)O)cc3)cc2)cc(S(=O)(=O)O)c1N`, the call was inactive.

Turning to `COC(O)c1ccccc1` (stereo not given), the result was inactive.

On to `CCN(CCC#N)c1ccccc1`, for which the result was inactive.

In general, AC50 refers to the concentration giving half of the maximal activity seen. As for `O=S(=O)(O)c1ccccc1`, the concentration at half-maximal activity (AC50) is 57.9 µM (active) and the compound was called inactive.

Take `CCN(CC)CC`: the call was inactive.

As for `C=CC(=O)OCCC(F)(F)C(F)(F)C(F)(F)C(F)(F)C(F)(F)C(F)(F)F`, the compound was classed as inactive.

With `CCOC(=O)CN[C@@H](C(=O)N1CC[C@H]1C(=O)NCc1ccc(/C(N)=N/O)cc1)C1CCCCC1`, the compound was classed as inactive.

In the case of `CCC(C)c1nccnc1OC` (stereo not given), the outcome was inactive.

Turning to `CCCCN(C)C`, the compound was called inactive.

With `O=C(CC(=O)C(F)(F)C(F)(F)C(F)(F)F)c1cccs1`, the AC50 is 8.07 µM (active) and 26.2 µM (active).

Regarding `FC1(F)C=CC(F)(F)C1(F)F`, the compound was classed as inactive.

Turning to `CCC(=O)C=Cc1ccc(OC)cc1`, the call was inactive.

For `CC1CCC(C(=O)O)CC1` (stereo not given), the compound was classed as inactive.

Turning to `C=CC(=C)CC/C=C(\C)CCC=C(C)C`, the compound was called inactive.

With `CC1=CC(=O)c2ccccc2C1=O`, the call was inactive.

For the compound `C[C@]12CC[C@@H]3c4ccc(O)cc4CC[C@H]3[C@@H]1CC[C@@H]2OC(=O)CCC1CCCC1`, the concentration at half-maximal activity (AC50) was 100 µM (active).

With `CC(C)c1c(C(=O)Nc2ccccc2)c(-c2ccccc2)c(-c2ccc(F)cc2)n1CC[C@@H](O)C[C@@H](O)CC(=O)O`, the compound was classed as inactive.

Consider `CCCCCCCCC1CCC(=O)O1` (stereo not given), for which the result was inactive.

Consider `N=C(N)c1ccc(OCCCCCOc2ccc(C(=N)N)cc2)cc1`, for which the compound was called inactive.

As for `CCC(C)c1ccccc1O` (stereo not given), the call was inactive.

`CC1COCc2cc3c(cc21)C(C)(C)C(C)C3(C)C` (stereo not given): the call was inactive.

As for `FC(F)(F)N1C(F)(F)C(F)(F)OC(F)(F)C1(F)F`, the compound was called inactive.

With `O=C1Cc2ccccc2N1c1c(Cl)cccc1Cl`, the compound was called inactive.

Consider `CC(C)(C)C1CCCCC1O` (stereo not given), for which the outcome was inactive.

Turning to `CC(C)C=O`, the call was inactive.

Take `CC[N+](CC)(CC)Cc1ccccc1`: the outcome was inactive.

The record behind these values is PubChem BioAssay (EPA / NIEHS).
